Values without a mark were called inactive. Activity calls are given as the source filed them. No rule for the calls is given here.
System: HIV-1 nucleocapsid protein NCp7 (binding to TG oligonucleotide)
Test: HIV Nucleocapsid (AID 346);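 also: potency is for inhibitors that block NC binding and lower polarization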
Conditions: HIV-1 NC / fluorescein-TGTGTGTG probe, fluorescence polarization
Outline: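 10 nM TG4xF probe with 100 nM nucleocapsid protein in high-salt Hepes pH 7.5 (250mM NaCl) containing 1uM ZnCl2 and reducing agents. Compound inhibition of binding was read as fluorescein polarization after 1 hr at room temperature.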
Potency is read from the fitted curve at half-maximal effect.

SMILES | Potency
CC(C)CN1CCC2(CC1)CCN(C(=O)c1ccco1)CC2 | > 20 µM
COc1cccc(Cn2c(=O)c(-c3ccc(F)cc3)nc3cnc(N4CCNCC4)nc32)c1 | > 20 µM
COCCn1c(=O)c(-c2ccc(Cl)cc2)nc2cnc(N3CCNCC3)nc21 | > 20 µM
Cc1noc(C)c1C(=O)N1CCC2(CC1)CCN(C(c1ccccc1)c1ccccc1)CC2 | > 20 µM
N#Cc1ccc(CN2CCC3(CC2)CCN(C(=O)c2cc(C(F)(F)F)cc(C(F)(F)F)c2)CC3)cc1 | > 20 µM
COCCNc1ccnc(-c2ccccc2C(F)(F)F)n1 | > 20 µM
c1ccc(-c2cccc(N3CC4(CCNCC4)C3)c2)cc1 | > 20 µM
COc1ccc(CNc2cc(-c3ccccc3Cl)ncn2)c(OC)c1 | > 20 µM
Cc1noc(C)c1C(=O)N1CCC2(CC1)CCN(c1ccccn1)CC2 | > 20 µM
O=S(=O)(c1ccccc1)N1CCC2(CCN(Cc3nccs3)CC2)CC1 | > 20 µM
COc1ccccc1CN1CCC2(CC1)CCN(S(=O)(=O)c1ccccc1)CC2 | > 20 µM
COc1ccc2[nH]cc(CCNc3ncnc4ccc(-c5cccc(C#N)c5)cc34)c2c1 | > 20 µM
O=C(Nc1cccc(F)c1)N1CC2(CCN(C(=O)c3cccc(F)c3)CC2)C1 | > 20 µM
CN(C)c1ncc2nc(-c3ccccc3)c(=O)n(C[C@H]3CCCO3)c2n1 | > 20 µM
CS(=O)(=O)N1CCC2(CCN(C(=O)Nc3cccc(C#N)c3)CC2)CC1 | > 20 µM
N#Cc1ccc(CN2CC[C@@]3(CCCN(C(=O)c4ccco4)C3)C2)cc1 | > 20 µM
COc1ccc(C(=O)N2CCC3(CC2)CCN(c2ccccn2)CC3)cc1 | > 20 µM
N#Cc1ccc(CN2CCCC3(CCN(C(=O)c4cnccn4)CC3)C2)cc1 | > 20 µM
COc1ccccc1-c1nccc(NCc2ccccc2)n1 | > 20 µM
COc1ccccc1CN1CCCC2(CCNCC2)C1 | > 4 µM
COc1cccc(Cn2c(=O)c(-c3ccc(Cl)cc3)nc3cnc(OC)nc32)c1 | > 20 µM
COc1ccc(-c2nc3cnc(OC)nc3n(C[C@H]3CCCO3)c2=O)cc1 | > 20 µM
CN(C)c1ccc(-c2ccc3ncnc(N(C)Cc4ccco4)c3c2)cc1 | > 20 µM
O=C(c1cccc(F)c1)N1CCC2(CCCN(c3ccncc3)C2)CC1 | > 20 µM

SMILES | Potency
CN(C)C(=O)c1ccc(-c2nc(NCc3ccccc3)c3ccccc3n2)cc1 | > 20 µM
Cc1noc(C)c1-c1cc(NCc2cccnc2)ncn1 | > 20 µM
CS(=O)(=O)Nc1cccc(-c2nc(NCCN3CCOCC3)c3ccccc3n2)c1 | > 20 µM
O=C(c1cnccn1)N1CCC[C@@]2(CCN(c3ccccc3)C2)C1 | > 20 µM
COC(=O)N1CCC[C@@]2(CCN(c3ccccn3)C2)C1 | > 20 µM
N#Cc1cccc(NC(=O)N2CCCC3(CCN(C(=O)c4csnn4)CC3)C2)c1 | > 20 µM
O=C(c1ccco1)N1CCC2(CCN(Cc3ccncc3)CC2)CC1 | > 20 µM
Cc1cccc(CNc2ncncc2-c2cccc(C#N)c2)c1 | > 20 µM
CN1CCN(c2ncnc3ccc(-c4ccc5c(c4)OCO5)cc23)CC1 | > 20 µM
CC(C)NC(=O)N1CCCC2(CCN(C(=O)c3ccco3)CC2)C1 | > 20 µM
O=S(=O)(c1ccccc1)N1CCC2(CCN(c3cccc(-c4ccccc4)c3)CC2)CC1 | > 20 µM
COCCn1c(=O)c(-c2cc(F)cc(F)c2)nc2cncnc21 | > 20 µM
N#Cc1cccc(-c2nc3cnc(N4CCNCC4)nc3n(C3CC3)c2=O)c1 | > 20 µM
COC(=O)N1CCC2(CCN(C(=O)Nc3ccccc3)CC2)CC1 | > 20 µM
O=c1c(-c2ccc(F)cc2)nc2cncnc2n1C1CC1 | > 20 µM
CN(Cc1ccco1)c1ncncc1-c1cccc(C#N)c1 | > 20 µM
Cn1c(=O)c(CCc2ccccc2)nc2cncnc21 | > 20 µM
CCNc1ncc2ncc(=O)n(CCOC)c2n1 | > 20 µM
COc1ccccc1CNc1nc(-c2cccc(NS(C)(=O)=O)c2)nc2ccccc12 | > 20 µM
CN(C)c1ccc(-c2nc(Nc3ccncc3)c3ccccc3n2)cc1 | > 20 µM
COc1cccc(-c2nccc(-n3ccnc3)n2)c1 | > 20 µM
COc1ccc2[nH]cc(CCNc3ncncc3-c3cccc(NS(C)(=O)=O)c3)c2c1 | > 20 µM
COc1ccccc1CN1CC[C@@]2(CCCN(C(=O)c3cc(C(F)(F)F)cc(C(F)(F)F)c3)C2)C1 | > 20 µM
O=c1c(CCc2ccccc2)nc2cnc(N3CCNCC3)nc2n1C1CC1 | > 20 µM

SMILES | Potency
CC(C)CN1CC[C@@]2(CCCN(C(=O)c3csnn3)C2)C1 | > 20 µM
COc1cccc(Cn2c(=O)c(-c3cccc(C#N)c3)nc3cnc(Nc4ccccc4)nc32)c1 | 0.198 µM (active)
COc1ccc(C(=O)N2CCC[C@@]3(CCN(CC(C)C)C3)C2)cc1 | > 20 µM
COc1ccccc1CCn1c(=O)c(-c2ccc(F)c(F)c2)nc2cncnc21 | > 20 µM
O=C(c1cnccn1)N1CCC2(CCCN(c3ccccc3)C2)CC1 | > 20 µM
Cc1cccc(CNc2cc(-c3cccc(NS(C)(=O)=O)c3)ncn2)c1 | > 20 µM
O=C(c1ccncc1)N1CCC[C@@]2(CCN(Cc3ccncc3)C2)C1 | > 20 µM
COCCNc1ncnc2ccc(-c3ccccc3C)cc12 | > 20 µM
COc1cccc(Cn2c(=O)c(-c3cc(F)cc(F)c3)nc3cnc(N4CCNCC4)nc32)c1 | > 20 µM
O=c1c(-c2cccs2)nc2cnc(Oc3cccc(Cl)c3)nc2n1C[C@H]1CCCO1 | > 20 µM
COc1ccc2[nH]cc(CCNc3cc(-c4ccoc4)ncn3)c2c1 | > 20 µM
COc1ccc(CNc2ncncc2-c2ccoc2)c(OC)c1 | > 20 µM
FC(F)(F)c1ccccc1-c1cncnc1NCc1cccnc1 | > 20 µM
O=C(c1csnn1)N1CCC[C@@]2(CCN(Cc3ccccc3)C2)C1 | > 20 µM
CN(C)c1ncc2nc(CCc3ccccc3)c(=O)n(Cc3cccs3)c2n1 | > 20 µM
COc1ccc(CNc2ncnc3ccc(-c4ccccc4C#N)cc23)c(OC)c1 | > 20 µM
CCNc1ncc2ncc(=O)n(Cc3ccc(F)cc3)c2n1 | > 20 µM
CC(=O)N1CCC2(CC1)CCN(C(c1ccccc1)c1ccccc1)CC2 | > 20 µM
COc1ncc2nc(-c3cn(C)c4ccccc34)c(=O)n(C)c2n1 | > 20 µM
Clc1ccccc1-c1cc(NCc2cccnc2)ncn1 | > 20 µM
CN(C)C(=O)c1ccc(-c2cncnc2NCc2cccnc2)cc1 | > 20 µM
CN(C)c1ccc(-c2ccc3ncnc(N4CCNCC4)c3c2)cc1 | > 20 µM
COc1ncc2nc(-c3cc(F)cc(F)c3)c(=O)n(C3CC3)c2n1 | > 20 µM
COC(=O)N1CCC2(CC1)CCN(C(c1ccccc1)c1ccccc1)CC2 | > 20 µM

SMILES | Potency
O=c1c(-c2ccc(Cl)cc2)nc2cnc(N3CCNCC3)nc2n1CCc1ccccc1 | > 20 µM
Cc1noc(C)c1C(=O)N1CCC2(CCCN(c3ccncc3)C2)CC1 | > 20 µM
CS(=O)(=O)N1CCC2(CCCN(C(=O)Nc3cccc(F)c3)C2)CC1 | > 20 µM
COc1ccc(-n2c(=O)c(-c3ccc(Cl)cc3)nc3cncnc32)cc1 | > 4 µM
O=c1c(-c2cccs2)nc2cnc(N3CCNCC3)nc2n1-c1ccccc1 | 12.2 µM
Cn1cccc1C(=O)N1CCC2(CC1)CN(C(=O)Nc1cccc(F)c1)C2 | > 20 µM
COCCn1c(=O)c(-c2cn(C)c3ccccc23)nc2cnc(Oc3cccc(Cl)c3)nc21 | > 20 µM
CNc1nc(-c2ccc(N(C)C)cc2)nc2ccccc12 | > 20 µM
O=C(O)C1CCN(c2ncnc3ccc(-c4ccccc4C(F)(F)F)cc23)CC1 | > 20 µM
COc1ccc(-n2c(=O)c(CCc3ccccc3)nc3cnc(OC)nc32)cc1 | > 20 µM
CN1CCN(c2ncncc2-c2ccc(C(=O)N(C)C)cc2)CC1 | > 20 µM
COc1ncc2nc(-c3ccc(Cl)cc3)c(=O)n(Cc3cccs3)c2n1 | > 20 µM
CN(C)c1ncc2nc(-c3ccc(F)cc3)c(=O)n(-c3ccccc3)c2n1 | > 20 µM
CN(C)C(=O)c1ccc(-c2nc(Nc3ccncc3)c3ccccc3n2)cc1 | > 20 µM
CN(C)c1ncc2ncc(=O)n(C)c2n1 | > 20 µM
COc1ccc(NC(=O)N2CC[C@@]3(CCCN(S(C)(=O)=O)C3)C2)cc1 | > 20 µM
CS(=O)(=O)N1CCC2(CC1)CN(C(=O)Nc1cccc(C#N)c1)C2 | > 20 µM
COc1cccc(-c2nc(NCCc3c[nH]c4ccc(OC)cc34)c3ccccc3n2)c1 | > 20 µM
COc1ccc(-n2c(=O)c(-c3ccc(F)cc3)nc3cncnc32)cc1 | > 20 µM
CN(C)C(=O)c1ccc(-c2cc(Nc3ccccc3)ncn2)cc1 | > 20 µM
COc1cccc(Cn2c(=O)c(-c3cccc(C#N)c3)nc3cnc(OC)nc32)c1 | > 20 µM
CCNc1ncc2nc(-c3ccc(F)cc3)c(=O)n(CCC#N)c2n1 | > 4 µM
COc1ccc(CNc2ccnc(-c3ccccc3CN(C)C)n2)c(OC)c1 | > 20 µM
CC(=O)NCCNc1ncnc2ccc(-c3ccccc3C#N)cc12 | > 20 µM

SMILES | Potency
O=c1c(-c2ccccc2)nc2cnc(Oc3ccccc3)nc2n1C1CC1 | > 20 µM
Cn1c(=O)c(-c2ccc(Cl)cc2)nc2cncnc21 | > 20 µM
O=c1c(CCc2ccccc2)nc2cnc(Oc3cccc(Cl)c3)nc2n1C[C@H]1CCCO1 | > 20 µM
FC(F)(F)c1ccccc1-c1ccc2ncnc(NCCN3CCOCC3)c2c1 | > 20 µM
N#Cc1cccc(NC(=O)N2CC[C@@]3(CCCN(C(=O)c4cccc(F)c4)C3)C2)c1 | > 20 µM
O=C(c1cc(C(F)(F)F)cc(C(F)(F)F)c1)N1CCC2(CCCN(c3ccccn3)C2)CC1 | > 20 µM
CS(=O)(=O)N1CCC2(CC1)CN(C(=O)Nc1cccc(F)c1)C2 | > 20 µM
COCCn1c(=O)c(C)nc2cnc(N3CCOCC3)nc21 | > 20 µM
COc1ccc(CNc2ccnc(-c3cccnc3)n2)c(OC)c1 | > 20 µM
COCCn1c(=O)c(-c2ccc(Cl)cc2)nc2cnc(Nc3ccccc3)nc21 | > 20 µM
COc1cccc(-c2cncnc2NCc2cccc(C)c2)c1 | > 20 µM
COc1ccc(Nc2ncc3nc(-c4cccs4)c(=O)n(Cc4cccc(OC)c4)c3n2)cc1 | 16 µM
COc1cccc(Cn2c(=O)cnc3cnc(N(C)C)nc32)c1 | > 20 µM
CN(Cc1ccco1)c1ccnc(-c2ccoc2)n1 | > 20 µM
Cc1ccccc1-c1nc(N2CCNCC2)c2ccccc2n1 | > 20 µM
O=C(c1cnccn1)N1CCC2(CCN(Cc3nccs3)CC2)CC1 | > 20 µM
COc1ccc(-n2c(=O)c(-c3ccccc3)nc3cncnc32)cc1 | > 20 µM
COc1ccccc1CCn1c(=O)c(CCc2ccccc2)nc2cncnc21 | > 20 µM
Cc1nc2cnc(Oc3ccccc3)nc2n(CCc2ccccc2)c1=O | > 20 µM
Cc1noc(C)c1-c1ccc2ncnc(NCc3cccnc3)c2c1 | > 20 µM
COCC(=O)N1CCC2(CCCN(Cc3nccs3)C2)CC1 | > 20 µM
CN(C)C(=O)c1ccc(-c2cncnc2NCCc2cnc[nH]2)cc1 | > 20 µM
COc1ccc2[nH]cc(CCNc3ncnc4ccc(-c5ccccc5CN(C)C)cc34)c2c1 | > 20 µM
CS(=O)(=O)Nc1cccc(-c2nc(NCc3cccnc3)c3ccccc3n2)c1 | > 20 µM

— PubChem BioAssay (NCATS)
